Data: PubChem BioAssay AID504423 (Broad Institute, 2011)
Out of some 340,000 compounds screened, about 260 (0.076%) were called active. Shown is part of a subset that was picked to be rich in actives. A number with no mark means an inactive call.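 The calls were made as follows: active = highest replicate inhibition at or above 60% at 9 µM, even if other replicates fall short; inactive = all replicates below 60% inhibition.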

What follows are compounds tested on Kaposi's sarcoma herpesvirus LANA C-terminal domain (residues 932-1162) DNA binding (assay: inhibitors of KSHV C-LANA binding to DNA, primary screen, biochemical, fluorescence polarization, FAM-LBS DNA, MBP-C-LANA, single point (AID 504423;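 also: 0% = neutral control wells and 100% = 4 µM acridine orange control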)). Conditions: at 9 µM, hits give high values.

| SMILES | inhibition |
| --- | --- |
| c1ccc(CSc2ncnc3c2sc2nc(N4CCOCC4)c4c(c23)CCCC4)cc1 | 0.637% |
| CCCn1c(N)c(C(=O)CSc2nnc3n2CCCCC3)c(=O)[nH]c1=O | -2.38% |
| CCOc1ncccc1C(=O)NCCc1ccc(OC)cc1 | 0.452% |
| S=c1[nH]ccn1-c1ccc(Cl)cc1 | -5.31% |
| COC(=O)Cc1c(-c2[nH]c3ccccc3c2CC(=O)OC)[nH]c2ccccc12 | 1.73% |
| CCN(CC(=O)Nc1ccc(OC)cc1)C(=O)c1ccc(Cl)c(S(=O)(=O)N2CCCC2)c1 | 3.81% |
| CN(C)/C=C(/C(=O)c1ccccc1Cl)S(C)(=O)=O | 0.122% |
| CCN(CC(=O)NC1CCS(=O)(=O)C1)S(=O)(=O)c1ccccc1 (stereo unspecified) | -1.52% |
| O=C(c1ccco1)N(Cc1nc2ccccc2c(=O)[nH]1)C1CCCC1 | 1.54% |
| CCOC(=O)C1CCN(C(=O)Cn2nc(C)c3c(C)n(-c4ccccc4)nc3c2=O)CC1 | -0.173% |
| CCOC(=O)C1=C(O)/C(=C/c2cc(C)n(-c3ccccc3)c2C)N=C1C | 73.6% (active) |
| CCCOc1ccc(Cc2c(O)nc(N)[nH]c2=O)cc1C | 3.16% |
| Cc1ccc(S(=O)(=O)/N=C(\N)c2ccc(F)cc2)cc1 | -0.0435% |
| Cc1cc([N+](=O)[O-])nn1CC(=O)Nc1ccc(Cc2ccncc2)cc1 | 0.568% |
| O=C(CN(c1ccc2c(c1)OCCO2)S(=O)(=O)c1ccccc1)Nc1ccc2c(c1)OCO2 | -0.247% |
| CS(=O)(=O)c1ccc2nnn(OCC(=O)Nc3cccc(C#N)c3)c2c1 | 0.484% |
| CN1C(c2ccc(F)cc2)=CS/C1=C(/C#N)c1nnc2n1-c1ccccc1SC2 | 1.32% |
| O=C1COc2c1ccc(O)c2O | 105% (active) |
| c1ccc(CNc2ncnc3[nH]ncc23)cc1 | -0.81% |

| SMILES | inhibition |
| --- | --- |
| CCN(CC)CCCC(C)n1c2nc(=O)[nH]c(=O)c-2nc2cc(Cl)ccc21 (stereo unspecified) | 167% (active) |
| c1ccc(-n2cccc2)c(N2CCCCC2)c1 | 1.68% |
| CC(C)CCNC(=O)CC1C(=O)N(Cc2ccccc2)C(C)c2nc3ccccc3n21 (stereo unspecified) | 0.0911% |
| O=C1OC(Cc2ccccc2)C(c2ccccc2)C1=O (stereo unspecified) | 0.23% |
| Cn1c(N2CCOCC2)c(C=O)c2ccccc21 | 0.207% |
| COC(=O)Cn1c(=NC(=O)CSCC(=O)Nc2cc(C)on2)sc2ccccc21 | 1.43% |
| C=CCNC(=S)NNC(=O)c1ccc(Br)o1 | 0.832% |
| CCOc1ccccc1N1CCN(C(=O)c2ccc3[nH]c(C)c(C)c3c2)CC1 | -1.79% |
| S=C(Nc1cccc(Br)c1)N1CCn2cccc2C1c1cccnc1 (stereo unspecified) | 0.461% |
| O=S(=O)(c1ccc(-c2ccccc2)cc1)N1CCCC1 | 1.28% |
| COc1ccc(CNCCCO)cc1OC | 0.662% |
| Cc1cc(/C=N/NC(=O)CC2(C)OCCO2)c(C)n1-c1ccc(Cl)c(Cl)c1 | 0.73% |
| O=C(Nc1cc(-c2ccccc2)nn1-c1ccccc1F)c1ccc([N+](=O)[O-])cc1 | -1.47% |
| Cc1cc(C)n2nc(C(=O)OCC(=O)N(C)CC(=O)Nc3ccc(F)cc3)nc2n1 | 0.686% |
| Cc1cccn2c(CNCC(C)Oc3cccnc3)c(C(=O)N3CCOCC3)nc12 (stereo unspecified) | -1.19% |
| COc1ccc(C2c3ccc(O)cc3Oc3ncn(CCCO)c(=N)c32)cc1OC (stereo unspecified) | 90.6% (active) |
| CC1(C)N=C(c2ccccn2)C(C)(C)N1O | 0.432% |
| CCCn1nc(NC(=O)C(C)C)c2cc3cc(OC)ccc3nc21 | -1.15% |
| CCC1CCCCN1CCNC(=O)c1[nH]c(C)c(C(C)=O)c1C (stereo unspecified) | 5.48% |

| SMILES | inhibition |
| --- | --- |
| O=c1[nH]nc(SCCS(=O)(=O)c2ccc(F)cc2)n1-c1ccccc1C(F)(F)F | -0.936% |
| Cc1cc(/C=N/NC(N)=O)c(C)n1C1CCCCC1 | -1.79% |
| COc1cc(OC)cc(-c2c(-c3cccs3)c3cc(-c4ccc(OC)nc4)ccc3n2C)c1 | -0.213% |
| CCC(Cc1ccccc1)NC(=O)C1CCCCC1 (stereo unspecified) | 1.4% |
| CCNC(=O)COc1cc(C)c(Br)c(C)c1 | 0.138% |
| N=C1c2ccccc2-c2ccccc21 | 1.95% |
| Cc1ccc2c(c1)N(CC(=O)N1CCCc3ccccc31)C(=O)C(C)O2 (stereo unspecified) | 2.64% |
| CCC(CC)C(=O)Nc1cc(C(=O)OC)cc(C(=O)OC)c1 | -1.15% |
| CCOC(=O)c1sc(/N=C/Nc2nc(C)c(C(=O)OCC)s2)nc1C | -0.364% |
| CC(C)n1c(NCc2c[nH]c3ccccc23)nc2ccccc21 | -1.36% |
| Cc1ccsc1C(=O)N[C@@H](C)c1nnc2ccccn12 | 1.44% |
| CCCCCNC(=O)C1c2ccccc2Oc2ccccc21 | -0.323% |
| CCCN(CCC)C(=O)C1c2ccccc2Oc2ccccc21 | 88.3% (active) |
| Cc1ccc(CNC(=O)C(=O)c2cn(CC(=O)N3CCCC3)c3ccccc23)cc1 | 2.35% |
| CC1(c2nnc(-c3ccncc3)o2)CC(c2cccnc2)=NO1 (stereo unspecified) | -1.07% |
| CC(C)(C)NC(=O)CN1CCC(NC(=O)C23CC4CC(CC(C4)C2)C3)CC1 | 0.793% |
| CCN(Cc1ccccc1)C(=O)Cc1ccc(OC)c(S(=O)(=O)N2CCOCC2)c1 | -0.86% |
| COc1ccc(NC(=O)C(CC(C)C)NS(=O)(=O)c2ccc3c(c2)CCN3C(C)=O)cc1OC (stereo unspecified) | 1.56% |
